This assay addresses Voltage-dependent N-type calcium channel subunit alpha-1B (Homo sapiens) (UniProt Q00975). Put plainly: disruptors of CaV2.2 binding to Mint1 – biochemical, HTRF (AID 2073). Particulars: HTRF protein-protein interaction, Mint1-CaV2.2, at 20 µM, stronger effect = higher value.
[1] abbreviates: measured here: average of repeat tests.

Molecules are shown by their SMILES. The campaign covered roughly 290,000 compounds. About 570 (0.2%) were called active. Another 1% or so got no clear call; they are omitted. Cut-off read from the data, not from the text of the source: active = inhibition mostly above about 51% (no sharp cut-off); inconclusive = no clear call, values can overlap the other calls; inactive = mostly below about 53%. Only a selection was taken, and actives are over-represented in it overall.

Voltage-dependent N-type calcium channel subunit alpha-1B (Homo sapiens), sequence (Q00975 whole entry, looked up): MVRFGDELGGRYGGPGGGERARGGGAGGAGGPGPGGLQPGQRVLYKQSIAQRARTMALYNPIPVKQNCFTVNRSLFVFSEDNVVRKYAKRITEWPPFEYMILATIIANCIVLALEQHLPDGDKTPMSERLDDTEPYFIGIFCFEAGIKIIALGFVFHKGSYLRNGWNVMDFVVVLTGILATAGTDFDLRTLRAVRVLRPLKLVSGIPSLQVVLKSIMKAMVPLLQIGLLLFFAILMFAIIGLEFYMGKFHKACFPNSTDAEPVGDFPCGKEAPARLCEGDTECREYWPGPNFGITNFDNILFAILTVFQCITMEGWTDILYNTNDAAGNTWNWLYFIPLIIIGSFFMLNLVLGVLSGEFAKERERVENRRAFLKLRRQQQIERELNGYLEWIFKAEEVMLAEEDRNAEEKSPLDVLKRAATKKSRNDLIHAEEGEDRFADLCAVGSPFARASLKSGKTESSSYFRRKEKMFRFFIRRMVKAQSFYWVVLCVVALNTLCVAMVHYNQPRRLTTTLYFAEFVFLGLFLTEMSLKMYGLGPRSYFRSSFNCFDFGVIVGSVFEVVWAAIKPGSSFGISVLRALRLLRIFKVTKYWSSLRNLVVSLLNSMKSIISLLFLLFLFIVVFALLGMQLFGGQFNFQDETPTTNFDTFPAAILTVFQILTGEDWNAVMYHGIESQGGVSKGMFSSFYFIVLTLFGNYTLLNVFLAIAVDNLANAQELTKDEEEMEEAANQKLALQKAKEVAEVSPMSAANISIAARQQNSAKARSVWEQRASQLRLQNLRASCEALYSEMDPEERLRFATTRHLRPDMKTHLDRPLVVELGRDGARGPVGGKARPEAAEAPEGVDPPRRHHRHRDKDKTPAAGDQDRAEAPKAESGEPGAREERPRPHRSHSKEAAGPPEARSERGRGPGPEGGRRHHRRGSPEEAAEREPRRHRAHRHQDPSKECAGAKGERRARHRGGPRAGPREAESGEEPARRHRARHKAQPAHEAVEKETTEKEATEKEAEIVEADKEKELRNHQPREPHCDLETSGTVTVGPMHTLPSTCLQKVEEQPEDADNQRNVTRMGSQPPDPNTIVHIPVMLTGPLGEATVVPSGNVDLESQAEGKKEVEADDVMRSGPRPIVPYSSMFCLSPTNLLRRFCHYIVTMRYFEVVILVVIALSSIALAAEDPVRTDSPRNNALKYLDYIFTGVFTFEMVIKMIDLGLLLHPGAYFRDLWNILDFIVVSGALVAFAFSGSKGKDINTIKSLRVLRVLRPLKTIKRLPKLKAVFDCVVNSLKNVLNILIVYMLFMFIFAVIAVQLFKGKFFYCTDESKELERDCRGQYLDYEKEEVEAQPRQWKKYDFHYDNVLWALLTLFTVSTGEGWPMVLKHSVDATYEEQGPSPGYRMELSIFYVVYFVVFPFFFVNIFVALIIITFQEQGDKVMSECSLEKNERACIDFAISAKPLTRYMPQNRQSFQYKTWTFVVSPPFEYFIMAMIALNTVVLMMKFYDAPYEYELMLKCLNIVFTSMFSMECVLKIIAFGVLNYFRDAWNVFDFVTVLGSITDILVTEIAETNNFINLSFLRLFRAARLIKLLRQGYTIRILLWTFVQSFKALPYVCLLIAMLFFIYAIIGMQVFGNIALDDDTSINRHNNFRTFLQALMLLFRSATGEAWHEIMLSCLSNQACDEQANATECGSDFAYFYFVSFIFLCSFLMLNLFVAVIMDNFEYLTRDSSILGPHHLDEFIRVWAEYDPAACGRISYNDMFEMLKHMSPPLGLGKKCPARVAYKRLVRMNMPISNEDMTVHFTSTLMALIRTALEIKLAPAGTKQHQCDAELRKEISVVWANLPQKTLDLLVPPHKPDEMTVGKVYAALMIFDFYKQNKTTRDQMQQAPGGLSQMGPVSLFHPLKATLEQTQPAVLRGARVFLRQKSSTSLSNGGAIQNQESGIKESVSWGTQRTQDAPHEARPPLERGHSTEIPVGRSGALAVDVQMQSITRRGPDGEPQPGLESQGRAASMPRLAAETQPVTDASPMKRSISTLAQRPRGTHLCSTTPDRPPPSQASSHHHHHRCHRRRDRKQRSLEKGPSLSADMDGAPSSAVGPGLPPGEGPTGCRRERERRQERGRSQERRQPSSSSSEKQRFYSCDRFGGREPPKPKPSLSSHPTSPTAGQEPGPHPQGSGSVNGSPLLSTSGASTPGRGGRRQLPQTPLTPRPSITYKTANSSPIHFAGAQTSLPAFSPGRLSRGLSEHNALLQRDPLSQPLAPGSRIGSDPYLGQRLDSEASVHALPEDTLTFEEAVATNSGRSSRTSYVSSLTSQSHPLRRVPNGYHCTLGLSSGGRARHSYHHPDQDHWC

Regarding `N#Cc1ccsc1NC(=O)CSc1nnnn1-c1ccc(O)cc1`, the inhibition is 50.6% (active).
The same measure, in the same setting: the same measure for `Cc1cc(C(=O)COC(=O)Cn2c(C(F)(F)F)nc3ccccc32)c(C)n1Cc1ccco1`: 1.6% (inactive).
Same read-out and setting: the figure for `CC(C)C(=O)N1CCN(c2ccc(NC(=O)c3cccs3)cc2Cl)CC1` is 0.8% (inactive); for `O=C(c1ccco1)N1CCN(Cc2cccc3ccccc23)CC1` it is 3.9% (inactive); for `CC(=O)N1CCC(C(=O)N2CCN(S(=O)(=O)c3cccs3)CC2)CC1` it is 0.1% (inactive).
The same measure, in the same setting: the figure for `Cc1cc(N)n2nc(C(F)(F)F)nc2n1` is -3.1% (inactive).
Take `COc1cc(CNc2ccc3[nH]c(=O)[nH]c3c2)cc(Cl)c1OCC(=O)NC(C)(C)C`: the inhibition is 51.8% (active).
The same measure, in the same setting: the same measure for `Cc1cc(Cl)c(OCCOCCN2CCCCC2)c(Br)c1`: -0.3% (inactive).
On the same count and under the same terms, the same measure for `O=C(/C=C\c1ccco1)Nc1nc(-c2ccccc2)cs1`: 0% (inactive); for `COC(=O)c1sccc1NC(=O)c1ccc(C)o1`: 19.2% (inactive).
Same read-out and setting: the same measure for `COc1cc(C2c3c([nH]c(=O)[nH]c3=O)Nc3ccc4ccccc4c32)cc(OC)c1OC` (configuration not stated): 82.8% (active).
Take `CN(C)C(=O)c1ccc(NC(=O)CSc2nc3ccccc3[nH]2)cc1`: the inhibition was -1.1% (inactive).
On the same count and under the same terms, the same measure for `NS(=O)(=O)c1ccc(N=Nc2c(O)c(C(=O)O)cc3ccccc23)cc1`: 20.5% (inactive); for `COc1ccc(-c2nnc(SCC(=O)NC(=O)NCc3ccccc3)o2)cc1`: 55.3% (active).
Same read-out and setting: the same measure for `COc1cccc(CNC(=O)CSc2nnc3c(n2)[nH]c2ccc(OC)cc23)c1`: 5.3% (inactive); for `CNC(=S)N(CCc1cccc(C)c1)Cc1cc2cc(OC)c(OC)cc2[nH]c1=O`: 46.2% (inactive); for `Cn1c(=O)c2c(n3cnnc13)-c1ccccc1CC21CCCC1`: 3.5% (inactive).
In the case of `O=C(O)c1cc(C(=O)O)cc(-c2ccc(/C=c3/sc4nc5ccccc5n4c3=O)o2)c1`, the inhibition is 67% (active).
The same measure, in the same setting: the same measure for `CCOC(=O)C1CCCN(C(=O)c2ccc3nc(-c4ccc(OC)c(OC)c4)c(-c4ccc(OC)c(OC)c4)nc3c2)C1` (configuration not stated): 10.2% (inactive).
Same read-out and setting: the figure for `CCCOc1ccc(-c2cc(C(F)(F)F)c(C#N)c(SCC(=O)O)n2)cc1` is 35.3% (inactive).
Still for that read-out and setting: the same measure for `COc1ccc(N2CSC3=C(C#N)C(c4ccc(OC)c(OC)c4)CC(=O)N3C2)c(OC)c1` (configuration not stated): 91.4% (active); for `CSc1nc(N2CCN(c3ccccc3)CC2)cc(N2CCN(c3ccccc3)CC2)n1`: 18.7% (inactive).
On to `CCc1ccc(OCC(=O)NC(NC(=S)Nc2ccccc2C)C(Cl)(Cl)Cl)cc1` (configuration not stated), for which the inhibition is -12.1% (inactive).
On to `Cc1ccc2[nH]c(=O)c(C(c3nnnn3CC3CCCO3)N3CCCc4ccccc43)cc2c1` (configuration not stated), for which the inhibition was 94.9% (inactive). For the same molecule, the inhibition under setting [1] came to 12.5%.
In the case of `CC1=CC(=O)c2c(O)ccc(O)c2C1=O`, the inhibition was 85.1% (active).
On the same count and under the same terms, the same measure for `COc1cc(C(=O)N/N=C/c2sc(N3CCOCC3)nc2-c2ccccc2)cc(OC)c1OC`: 4.4% (inactive); for `CCn1ccnc1CN(C)C(=O)c1ccc(OC2CCN(CCc3ccccc3)CC2)cc1`: 6.5% (inactive).
Still for that read-out and setting: the same measure for `O=C(/C=C/c1ccccc1)Nc1nc(-c2ccncc2)cs1`: 54.1% (active).
As for `NS(=O)(=O)c1ccc(N=Nc2c(O)ccc3ccccc23)cc1`, the inhibition is 64.4% (active).
On the same count and under the same terms, the same measure for `O=C(O)C1CCC(N2C(=O)C3CCCCC3C2=O)CC1` (configuration not stated): -2.9% (inactive); for `COc1ccc(Br)cc1C1CC(=O)N2CN(Cc3ccccc3)CSC2=C1C#N` (configuration not stated): 93.2% (active).
As to `CCc1cccc(CC)c1NC(=O)c1cccc(N)c1`, the inhibition is 2.5% (inactive).
On the same count and under the same terms, the figure for `CC(C)(C)NC(=O)CN(C(=O)C1(C)CC(=O)N=C2C=CC=CN21)C1CCCC1` (configuration not stated) is 9.2% (inactive); for `Cc1ccc(Nc2nc(-c3ccc(S(=O)(=O)N4CCCC4)cc3)cs2)cc1C` it is 36.3% (inactive); for `Cc1ccc(-n2cccc2/C=C2/C(=N)N3C(=NC2=O)SN=C3S(C)(=O)=O)cc1Cl` it is 29.3% (inactive).
On the same count and under the same terms, the figure for `O=C1/C(=C/c2ccco2)CCc2ccccc21` is 15.3% (inactive); for `NC(=O)C1(C(N)=O)OC1c1ccc(Cl)cc1Cl` (configuration not stated) it is 6.5% (inactive); for `CN(C)S(=O)(=O)c1cccc(NC(=O)c2ccncc2)c1` it is 8.6% (inactive).
Still for that read-out and setting: the figure for `O=C(O)C1Nc2c(Cl)cc(Cl)cc2C2C=CCC12` (configuration not stated) is 51.5% (active).
For `O=C(CCCSc1ccccc1)Nc1nc(-c2ccco2)c(-c2ccco2)s1`, the inhibition is 71.8% (inactive). Besides, the inhibition under setting [1] was -7.2%.
`O=C(Nc1ccccc1Cl)c1ccccc1`: the inhibition was 23.6% (inactive).
For the molecule `O=C(CSc1nnc(SCc2ccc(Cl)cc2)s1)N/N=C/c1c[nH]c2ccccc12`, the inhibition is 50.2% (inactive). Besides, the inhibition under setting [1] is 42.7%.
Turning to `COc1cccc(NC(=O)c2ccco2)c1`, the inhibition is 3.2% (inactive).
On the same count and under the same terms, the same measure for `Cc1cc2cc(C(c3nnnn3CC3CCCO3)N3CCCc4ccccc43)c(=O)[nH]c2cc1C` (configuration not stated): 70% (active).
On the same count and under the same terms, the same measure for `CC1(C)CC2CC(C)(CN2C(=S)Nc2ccccc2)C1` (configuration not stated): 12.7% (inactive); for `COc1ccc(/C=C2\SC(=N)N(c3nccs3)C2=O)cc1OC`: 20.5% (inactive); for `CSc1nc(N2CCN(CCO)CC2)c2sc3nc(-c4ccco4)c4c(c3c2n1)CCC4`: 64% (active).
Still for that read-out and setting: the figure for `O=C(NCC1CCCO1)/C(=C/c1ccccc1)NC(=O)c1ccccc1` (configuration not stated) is -11.4% (inactive); for `CCN1C(=O)/C(=C/C=C2/Sc3ccccc3N2CCO)SC1=S` it is 38.4% (inactive).
Take `COc1cc(Cl)c(C)cc1NC(=O)c1ccc2c(SCC(=O)O)c3c(nc2c1)CCCC3`: the inhibition is 53.2% (active).
Still for that read-out and setting: the same measure for `O=c1c2c(nc3nc(NCc4cccc5ccccc45)[nH]n13)CCC2`: 4.9% (inactive); for `Cc1ccc(N=c2sc(C)c(C)n2C)cc1`: -35.3% (inactive).
The same measure, in the same setting: the same measure for `O=C(CCl)Nc1nc(-c2ccco2)c(-c2ccco2)s1`: 66% (active); for `c1ccc2c(c1)CCN(c1nc3ccccc3n3cnnc13)C2`: 3.9% (inactive).
On the same count and under the same terms, the same measure for `CC1Oc2ccccc2N(CC(=O)N2CCc3ccccc32)C1=O` (configuration not stated): -10.9% (inactive); for `Cc1nc2ncccn2c1-c1csc(Nc2ccc(O)cc2)n1`: 25% (inactive); for `CCOC(=O)C1=C(O)c2ccccc2C(=O)/C1=C\c1ccc(C)cc1`: 49.4% (inactive).
Turning to `Cc1ccc(N2C(=O)C3C4C=CC(CNC(=S)N5CCN(c6ccccc6)CC5)(O4)C3C2=O)cc1` (configuration not stated), the inhibition is 45.6% (inactive).
On the same count and under the same terms, the figure for `C=CCOc1ccc(/C=C2\SC(N)=NC2=O)cc1OC` is 10.2% (inactive); for `O=C(Nc1ccc2nc(-c3ccco3)c(-c3ccco3)nc2c1)N1CCN(c2ccccn2)CC1` it is 84.9% (active); for `COc1ccc(C(=O)/C=C/C(=O)N(CC(=O)NC2CCCCC2)Cc2ccccc2OC)c(O)c1` it is 11.5% (inactive).
Still for that read-out and setting: the figure for `Cc1nc2cc(NC(=O)N3CCN(c4ccccn4)CC3)ccc2o1` is 0% (inactive); for `CCOC(=O)c1c(-n2cnnn2)sc(C)c1C` it is -6.3% (inactive); for `CCCCOc1ccc(Cl)cc1CSc1nnc(C)n1N` it is -4.8% (inactive).
Same read-out and setting: the same measure for `CC1(C)Cc2nc3sc(C(=O)NCCCO)c(N)c3cc2CS1`: 30.6% (inactive); for `O=c1cc2oc3cc(O)c(O)cc3c(-c3ccccc3O)c-2cc1O`: 68.3% (active).
Consider `C=CC#CC1(O)CC(C)[N+](C)(C)CC1C` (configuration not stated), for which the inhibition was 17.6% (inactive).
On the same count and under the same terms, the same measure for `Cc1cccc(N/N=C2/COC(C)(C)CC2=O)c1`: 4.2% (inactive).
Still for that read-out and setting: the same measure for `O=C1CCCC(=NCc2ccco2)C1`: -7.5% (inactive); for `CC(=O)Nc1ccc(NC(=O)COC(=O)c2cnccn2)cc1`: 15.7% (inactive).
For `Cc1cc2ccccn2c1C(=O)c1ccc(N/N=C/c2ccc(C(=O)O)cc2)c([N+](=O)[O-])c1`, the inhibition was 69.4% (active).
Still for that read-out and setting: the same measure for `Cc1nn(CC(=O)NCC2CCCO2)c(C)c1[N+](=O)[O-]` (configuration not stated): 5.2% (inactive); for `Cc1nc2ccc(S(=O)(=O)NCC(=O)NCc3ccc4c(c3)OCO4)cc2s1`: 15.2% (inactive).
Take `COc1ccccc1S(=O)(=O)Cc1ccc(C(=O)N2CCCC2)o1`: the inhibition was 0.3% (inactive).
For `COc1ccc(CNC(=O)C(C)OC(=O)c2cccn2C)cc1` (configuration not stated), the inhibition was -0.9% (inactive).
Same read-out and setting: the same measure for `CCOc1ccc(N2C(=O)CC(S/C(N)=N/N=C/c3cccs3)C2=O)cc1` (configuration not stated): 10.6% (inactive); for `O=C(O)C1CCC(N2C(=O)c3cccc([N+](=O)[O-])c3C2=O)CC1` (configuration not stated): 5.9% (inactive); for `Cc1ccc(C2=CSC3=NNC4(CCCCC4)NN23)cc1`: 8.9% (inactive).
On the same count and under the same terms, the same measure for `Cc1ccc(N=C2NC(=O)/C(=C/C=C/c3ccco3)S2)cc1`: 36.2% (inactive); for `O=c1oc2c(O)c(O)cc3c(=O)oc4c(O)c(O)cc1c4c23`: 9.6% (inactive); for `CCCCCC(=O)N(O)C1CC(=O)N(c2ccccc2)C1=O` (configuration not stated): 44.4% (inactive).
The same measure, in the same setting: the figure for `COC(=O)c1sccc1NC(=O)c1ccc(C(C)C)cc1` is 1% (inactive); for `CCN(CC)S(=O)(=O)c1cc(C(=O)OCC(=O)Nc2cccc(Br)c2)ccc1F` it is -2.8% (inactive); for `CC(=O)Cn1cnc2c(sc3nc(C)cc(C)c32)c1=O` it is -5.8% (inactive).
On to `CCCn1c(SCC(=O)N2c3ccc(F)cc3CCC2C)nnc1-c1ccccn1` (configuration not stated), for which the inhibition was 7% (inactive).
The same measure, in the same setting: the same measure for `CCOC(=O)c1cc2c(=O)n3ccccc3nc2n(Cc2ccco2)c1=NC(=O)c1ccc(OC)cc1OC`: 66.1% (active).
On to `COC(=O)c1cc(O)c(O)c(O)c1`, for which the inhibition is -68.3% (inactive).
On the same count and under the same terms, the same measure for `CNC(=S)NNC(=O)Cc1ccc(OC)c(OC)c1`: -18.7% (inactive).
On the same count and under the same terms, the same measure for `O=S(=O)(c1ccc(-c2csc(Nc3ccc(Br)cc3)n2)cc1)N1CCCC1`: -7.1% (inactive).
The same measure, in the same setting: the same measure for `Cn1c(/C=C/c2cccc([N+](=O)[O-])c2)nc2ccccc2c1=O`: -20.2% (inactive); for `NC1=NC(=Nc2ccc(Br)cc2)c2ccccc21`: -1.5% (inactive); for `Brc1ccc(/C=C/C=N/Nc2nc3ccccc3s2)cc1`: 5.3% (inactive).
Consider `O=C1NC(=O)/C(=C/c2ccc(N3CCOCC3)o2)N1`, for which the inhibition is 52.2% (inactive). Also, the inhibition under setting [1] was 3.9%.

Usually inhibition stands for the relative decrease from the control value, in per cent.

(Values after PubChem BioAssay AID2073 (Sanford-Burnham Center for Chemical Genomics, 2009).)
